# High-throughput results as filed in PubChem BioAssay.
# In the library only some 0.92% were active in any assay of this set; here they are far more common.
# APEX1 inh – APE1 (human) endonuclease inhibition. P27695. recombinant APE1, TAMRA/BHQ-2 abasic DNA cleavage fluorescence. Potency, µM (titrated, usually from 65.8 µM), without a hit: at the highest dose activity change, negative = inhibition, actives largely listed as inhibitors. actives 0.35% (n = 350,000). AID 2517;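 note: plate controls were vehicle for no effect and reference inhibitor for full effect; nearly all actives have a fitted effect of over 55% in size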
#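 0.75 nM APE1 + cpd, 15 min RT; start w/ 50 nM TAMRA/BHQ-2 THF-abasic dsDNA; kinetic fluor 525/598 nm ×3 reads @60 s; Δ(read3−read1); normalized to DMSO and NSC13755 control wells.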
# BLM helicase inh – blocks DNA unwinding by human BLM helicase | Potency, µM (titrated, usually from 56.1 µM), inactives show at the highest dose activity change, negative = inhibition, usual class: inhibitors | recombinant BLM DNA unwinding, fluorescence dequenching | P54132 | actives 0.2% (n = 350,000);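 note: plate controls were vehicle for no effect and no enzyme for full effect; nearly all actives have a fitted effect of over 35% in size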
# RECQ1 helicase – inhibitors of human RECQ1 DNA helicase; AID 2549; P46063; RECQ1 DNA unwinding, red fluorescence kinetic read; Potency, µM (highest dose often 57.3 µM), for the others: at the top dose activity, negative = inhibition, actives largely listed as inhibitors; actives 0.54% (n = 240,000);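 note: plate controls were vehicle for no effect and no enzyme for full effect; nearly all actives have a fitted effect of over 30% in size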
# Target sequence (P46063 whole entry, looked up): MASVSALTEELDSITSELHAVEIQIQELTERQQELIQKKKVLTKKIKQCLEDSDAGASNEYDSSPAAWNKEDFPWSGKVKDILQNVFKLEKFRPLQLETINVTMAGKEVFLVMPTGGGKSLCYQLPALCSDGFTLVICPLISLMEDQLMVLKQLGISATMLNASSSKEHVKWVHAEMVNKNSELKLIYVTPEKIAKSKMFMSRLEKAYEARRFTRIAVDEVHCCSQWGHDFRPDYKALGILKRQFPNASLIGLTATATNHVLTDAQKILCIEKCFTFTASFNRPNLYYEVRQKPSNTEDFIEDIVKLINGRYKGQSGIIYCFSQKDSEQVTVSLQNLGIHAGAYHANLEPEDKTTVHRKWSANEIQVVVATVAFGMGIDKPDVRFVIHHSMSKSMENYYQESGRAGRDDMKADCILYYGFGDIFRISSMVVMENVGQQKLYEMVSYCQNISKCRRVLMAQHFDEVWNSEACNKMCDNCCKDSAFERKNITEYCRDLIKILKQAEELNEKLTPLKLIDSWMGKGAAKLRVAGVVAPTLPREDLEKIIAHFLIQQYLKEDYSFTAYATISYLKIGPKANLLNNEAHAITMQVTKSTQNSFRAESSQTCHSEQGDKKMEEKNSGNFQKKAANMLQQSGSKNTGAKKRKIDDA
#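 50 nM RECQ1T1 preincubated 15 min with compound in Tris pH 8.0 buffer with MgCl2, DTT, Tween-20 and 2.5 ug/ml poly(dI-dC); started with 200 nM TAMRA/BHQ-2 forked duplex and 2 mM ATP. Unwinding read as fluorescence (525/598 nm), two reads 2 h apart.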
# TDP1 inh – TDP1 (human) enzyme inhibition; Q9NUW8; AID 485290; recombinant TDP1, AlphaScreen DNA substrate cleavage; Potency, µM (highest dose often 130 µM), for the others: at the highest dose activity change, negative = inhibition, usual class: inhibitors; actives 0.28% (n = 350,000); note: nearly all actives have a fitted effect of over 40% in size
#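 Recombinant human Tdp1 (E. coli-expressed, 1 nM final) preincubated with compounds 15 min at room temperature, then 5'-biotin/3'-phosphotyrosine-FITC DNA substrate (15 nM final) added for 5 min. AlphaScreen beads (10 ug/ml final) added 10 min; cleavage lowers signal.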
# FEN1 inhibitor – human FEN1 inhibition; Recombinant FEN1 flap cleavage, fluorescence, 15 min; Potency, µM (doses to about 114 µM), for inactives: at the top dose activity change, negative = inhibition, usual class: inhibitors; actives 0.35% (n = 390,000); AID 588795; note: nearly all actives have a fitted effect of over 65% in size
#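 Reaction started by adding substrate (50 nM final) to 10 nM enzyme after 15 min room-temperature compound preincubation. Reads at 0 and 15 min, with data normalized and fitted to a four-parameter Hill equation.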
# * hit, by the source's call; i = inactive; ? = inconclusive; . = not tested or not shown; ! = not confirmed by another sample; [ ] = dose if it differs, or a comment. Calls come from the whole dose curve; as a rule, active = well fitted curve in the direction sought with a large enough effect; inconclusive = small, poorly fitted or top-dose-only effect, or another doubt; inactive = no such curve, though single readings can be large; an effect the other way counts as inactive or inconclusive. Unless noted, % is set by controls: 0 for no effect and ±100 for the full control effect; potency is the fitted concentration of half-maximal effect.
SMILES,APEX1 inh,BLM helicase inh,RECQ1 helicase,TDP1 inh,FEN1 inhibitor
COc1ccc(-c2ccc(/C=N/NC(=O)c3cccnc3)o2)c([N+](=O)[O-])c1,?,-14%,4µM*,.,-3%
CC(=O)OCC1=C(C(=O)O)N2C(=O)C(NC(=O)CSc3ccncc3)[C@@H]2SC1 (some centres not stated),-7%,-2%,13%,14µM*,.
CCCCCCCCCCCCCCCC(=O)OC[C@H](O)[C@H]1OC(=O)C(O)=C1O,8.9µM*,.,.,.,.
CC1(C)C2CCC(C2)C1(C)N=C1OC(CCl)CS1 (configuration not stated),-3%,4.5µM*,1%,-4%,12%
Cc1ccccc1OC(C)C(=O)NCCNC(=O)C(C)Oc1ccccc1C (configuration not stated),.,.,.,1%,-15%
CSc1ccc(/C=C2\C=Cc3ccc([N+](=O)[O-])cc32)cc1,.,.,.,.,-13%
Cc1ccc(N2CC(c3nnc(Cc4ccc(F)cc4)o3)CC2=O)cc1 (configuration not stated),.,-2%,.,-2%[12.3 µM],-15%
Oc1c(Br)cc(C=Nc2ccc3nc(-c4ccccc4)[nH]c3c2)c(O)c1Br,11%,-15%,-10%,3%,40µM*
O=C(N/N=C/c1cn(Cc2ccccc2)c2ccccc12)c1cc(O)cc(O)c1,15µM*,-15%,.,-15%,-14%
O=C(NCc1nnc(-c2cc3ccccc3[nH]2)o1)c1ccccc1,.,.,.,-2%,.
Cc1nc(N=Nc2cc(S(=O)(=O)O)ccc2S(=O)(=O)O)c(COP(=O)(O)O)c(C=O)c1O,16µM*,88%,-30%,5µM*,.
O=C(c1coc(=O)c(Br)c1)N1CCOCC1,13µM*,1%,-9%,22µM*,-11%
CC(C)COC(=O)COc1cc(Cl)c(Cl)cc1Cl,15%,.,1%,50µM*,.
NC(=O)c1cccc(-c2noc(-c3ccccc3C(F)(F)F)n2)c1,2%,.,.,.,.
Oc1ccc(C2Oc3cc(O)cc(O)c3CC2O)cc1 (configuration not stated),-7%,3%,i,8%[56.1 µM],.
COc1cc(/C=C2/SC(=S)NC2=O)ccc1OS(=O)(=O)c1ccc(C)cc1,-4%,-17%,-27%,6%,79µM*
COc1ccc(S(=O)(=O)NCCC(=O)NC2CCCCC2C)cc1[N+](=O)[O-] (configuration not stated),?,.,.,18µM*,-13%
O=C(CSCCSCC(=O)c1ccco1)c1ccco1,?,-13%,35µM*,?,.
COc1ccc(-c2ccc3c(c2)S(=O)(=O)c2cccc(C(=O)NCc4ccccc4Cl)c2C3=O)cc1OC,-41%,.,.,25µM*,?
COc1ccc2nc3cc(Cl)ccc3c(Nc3ccc(O)c(CN4CCN(C)CC4)c3)c2c1,.,.,.,.,22µM*
COc1ccc(C(=O)N(Cc2cccs2)Cc2cccs2)c(O)c1,.,.,.,-8%,.
CCOc1ccccc1/C=N/NC(=O)c1c(C)nc2ccc(Br)cn12,28%,-8%,.,.,-3%
CC(=O)Oc1cc(O)c2c(=O)c(OC(C)=O)c(-c3ccc(OC(C)=O)c(OC(C)=O)c3)oc2c1,.,.,.,.,2.8µM*
COc1ccc(Cn2c(-c3ccc(OC)cc3)nc3c(c(=O)c4ccccc4n3C)c2=O)cc1,-2%,-2%,-15%,-2%,.
COc1cccc(C2c3c(ncn(-c4ccc5c(c4)OCO5)c3=N)Oc3ccc4ccccc4c32)c1 (configuration not stated),.,.,.,5%,.
SMILES,APEX1 inh,BLM helicase inh,RECQ1 helicase,TDP1 inh,FEN1 inhibitor
CCc1cc2c(=O)c(-c3nc4ccccc4[nH]3)coc2c(CN2CCCCC2C)c1O (configuration not stated),0%,-15%,?,5%,-18%
C=CC1=C(C)C2=Cc3c(C=C)c(C)c4[n]3[Sn+2][n]3c(c(C)c(CCC(=O)O)c3=CC3=NC(=C4)C(C)=C3CCC(=O)O)=CC1=N2,8.9µM*,-22%,40µM*,?,.
O=C1c2ccccc2C(=O)N1c1cccc(=O)[nH]1,.,.,.,2%,.
O=[N+]([O-])c1ccccc1/C=C1\C=Cc2ccccc21,.,.,.,.,9%
COc1ccc(Cl)cc1NC(=O)NN1CCN(C)CC1,13µM*,-18%,.,14µM*,-4%
O=C(COC(=O)c1ccc(OC(F)(F)F)cc1)Nc1ncccn1,?,.,.,22µM*,-1%
Oc1cccc(O)c1O,1.3µM*,-10%,6.3µM*,?,.
O=c1c2cc(F)ccc2sn1-c1ccccc1,39%,.,.,1%,79µM*
CC(C)(C)c1ccc(S(=O)(=O)c2cnc(SCC(=O)Nc3ccc(F)c(Cl)c3)[nH]c2=O)cc1,.,-16%,.,.,50µM*
COc1cc2nc(N3CCCN(C)CC3)nc(NC3CCNCC3)c2cc1OC,.,.,.,.,25µM*
COc1cc(/C=C2/SC(=S)N(CC(=O)O)C2=O)ccc1OCC(=O)Nc1ccc(C)c(C)c1,4.7µM*,?,.,13µM*,.
COc1cccc(CC(=O)N2CCc3nc(-c4ccc(OC)cc4C)c4c(c3C2)CO[C@@H](c2ccccc2)C4)c1,-3%[12.4 µM],0%[12.4 µM],-6%[11.5 µM],8%[12.3 µM],.
N#C/C(=C\c1cc(Br)c(O)c(Br)c1)c1nc2ccccc2c(=O)[nH]1,.,13µM*,.,?,-26%
Cc1ccc2nc(-c3ccc(C)c(NC(=O)COc4ccccc4Cl)c3)oc2c1,.,.,.,.,2%
CC(C)(C)OC(=O)Cc1nnc(C(C(=O)OCc2ccccc2)c2ccccc2)o1 (configuration not stated),.,.,.,-8%,.
c1nc(NCCN2CCOCC2)c2cc(-c3ccc4c(c3)OCO4)ccc2n1,?,-4%,i,9%[56.1 µM],.
O=[N+]([O-])c1ccc2nc(-c3ccc(Cl)cc3)n(OCc3ccccc3)c2c1,-5%,-4%,i,2%,8%
COc1ccc2ccccc2c1/C=N/N1C(=O)CSC1=S,-6%,-13%,28µM*,3%,-5%
CCCN(CCC)c1ccc(/C=C/c2ccnc3ccccc23)cc1,.,.,.,.,-1%
Cc1cc(N(C)C)c(C)cc1/C=C/c1ccnc2ccccc12,.,.,.,.,-3%
COc1ccc(-n2c(NC(=O)c3ccco3)c(C#N)c3nc4ccccc4nc32)cc1,2%,32µM*,17%,3%,?
COc1ccc(N(CC(=O)N2CCN(c3ccccc3F)CC2)S(=O)(=O)c2c(C)noc2C)cc1,17%,-2%,.,2%,-8%
CC(C)OCCCN1C(=O)c2[nH]nc(-c3ccccc3O)c2C1c1ccccc1F (configuration not stated),.,-3%,.,7%,11%
CC(C)c1ccc(OC(=O)c2cc(-c3ccccc3)on2)cc1,.,3%,.,-3%,1%
CC1(C)CC(=O)C(N=Nc2c(Cl)cc(Cl)cc2Cl)=C(O)C1,11%,1%,-6%,5%,-10%
CC(=O)c1cc2c(cc1O)OC(C)(C)C=C2,16%,0%,-6%,22µM*,.
COc1ccc2c(Sc3ccccc3)c(C(=O)NCC(C)c3ccccc3)[nH]c2c1 (configuration not stated),.,-3%,.,-6%,-13%
